Inconclusive results are not listed. A number with no mark means an inactive call. Calls of active or inactive are those of the source. Calls follow the shape of the dose curve; as a rule, active = well fitted curve in the direction sought with a large enough effect; inconclusive = small, poorly fitted or top-dose-only effect, or another doubt; inactive = no such curve, though single readings can be large; an effect the other way counts as inactive or inconclusive.

The test system of test [1] is HACAT. As to the kind of experiment: qHTS assay to identify novel small-molecules to repurpose for Merkel cell carcinoma treatment (AID 1296009). Also: nearly all actives have a fitted effect of over 60% in size. Conditions: MCC and control cell lines, CellTiter-Glo viability, 72 h; at 44.8 µM (top of the series) unless noted. The procedure, abridged: (§1)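 Viability readout: ATP luminescence (CellTiter-Glo) after 72 hr drug exposure at 37 degree celsius. Dose-response format was 8 points for NPC and 11 points for MIPE; data normalized to in-plate controls.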
(Quantitative high-throughput screening tests each substance at several concentrations.)

The subject of test [2] is CAOV3. Nature of the test: Primary qHTS to identify gynecologic anti-cancer compounds using libraries of approved drugs and bioactive compounds (AID 1345084). Also: nearly all actives have a fitted effect of over 55% in size. Also: potency is read from the fitted curve at half-maximal effect. The conditions noted are these: Gynecologic cancer cell panel viability, ATPlite luminescence, 48 h; series mostly up to 57.5 µM. In outline: (§2)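 Cells, 1,000 per well, plated 16 h, then exposed 48 h at 37 C to compounds. Viability by ATPlite luminescence after 15 min at room temperature.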

The subject of test [3] is HeLa. The description is as above. Conditions: Gynecologic cancer cell panel viability, ATPlite luminescence, 48 h; series mostly up to 57.5 µM. In outline: as §2
Test [4] has as its system OV90. Described as above. Conditions: Gynecologic cancer cell panel viability, ATPlite luminescence, 48 h; series mostly up to 57.5 µM. The procedure, abridged: as §2
For orientation: ATP-based viability assays read luminescence as a measure of living cells.

The test system of test [5] is PA-1. Described as above. The conditions noted are these: Gynecologic cancer cell panel viability, ATPlite luminescence, 48 h; series mostly up to 57.5 µM. In outline:
as §2

For test [6], the system named is SKOV3. The test is described as above. The conditions noted are these: Gynecologic cancer cell panel viability, ATPlite luminescence, 48 h; series mostly up to 57.5 µM. In outline: as §2
For test [7], the system named is Tov-21-G. Described as above. Conditions: Gynecologic cancer cell panel viability, ATPlite luminescence, 48 h; series mostly up to 57.5 µM. In outline: as §2
In test [8] the test system is HEK293T. Nature of the test: qHTS assay to identify novel small-molecules to repurpose for Merkel cell carcinoma treatment (AID 1296009). Also: nearly all actives have a fitted effect of over 60% in size. Conditions: MCC and control cell lines, CellTiter-Glo viability, 72 h; at 44.8 µM (top of the series) unless noted. In outline: as §1
Test [9] relates to C33A. Nature of the test: Primary qHTS to identify gynecologic anti-cancer compounds using libraries of approved drugs and bioactive compounds (AID 1345084). Also: nearly all actives have a fitted effect of over 55% in size. Also: potency is read from the fitted curve at half-maximal effect. Conditions: Gynecologic cancer cell panel viability, ATPlite luminescence, 48 h; series mostly up to 57.5 µM. In outline: as §2
Test [10] deals with CASKI. Described as above. The conditions noted are these: Gynecologic cancer cell panel viability, ATPlite luminescence, 48 h; series mostly up to 57.5 µM. In outline:
as §2

The subject of test [11] is Es-2. Described as above. Conditions: Gynecologic cancer cell panel viability, ATPlite luminescence, 48 h; series mostly up to 57.5 µM. The procedure, abridged:
as §2

Test [12] has as its system Hek293T. The description is as above. The conditions noted are these: Gynecologic cancer cell panel viability, ATPlite luminescence, 48 h, control line for the selectivity index; series mostly up to 57.5 µM. In outline:
as §2

The subject of test [13] is JEG-3. Described as above. The conditions noted are these: Gynecologic cancer cell panel viability, ATPlite luminescence, 48 h; series mostly up to 57.5 µM. In outline: as §2
In test [14] the test system is Tov112D. Described as above. Conditions: Gynecologic cancer cell panel viability, ATPlite luminescence, 48 h; series mostly up to 57.5 µM. In outline: as §2
The test system of test [15] is NIH3T3. As to the kind of experiment: qHTS assay to identify novel small-molecules to repurpose for Merkel cell carcinoma treatment (AID 1296009). Also: nearly all actives have a fitted effect of over 60% in size. Conditions: MCC and control cell lines, CellTiter-Glo viability, 72 h; at 44.8 µM (top of the series) unless noted. The procedure, abridged: as §1

Take `CC(CNS(=O)(=O)C(C)C)c1ccc(-c2ccc(C#N)cc2)cc1` (centres undefined): the result in test [1] was inactive. In addition, the Potency entry in test [2], in test [3], in test [5] and in [7] was “inactive” throughout. In addition, the Potency was 10 µM (active) in test [4] and 8.91 µM (active) in test [6].

For `C/C=C(\C)C1C(C)=CC2CCC(OS(=O)(=O)O)C(C)C2C1/C=C/C=C/C(=O)O` (centres undefined), the outcome in test [8] was “inactive [at 17.4 µM]”. The Potency entry in test [9], in test [2], in test [11], in test [3], in test [12] and in [13] was “inactive” throughout. For the same compound, the Potency result in test [4], in test [5], in test [7] and in test [14] was “inactive” each time. Moreover, the outcome in test [10] was inactive.

As for `COc1cc(/C=C/C(=O)O[C@@H]2O[C@H](CO)[C@@H](O)[C@H](O)[C@H]2O)ccc1O`, the compound was called inactive in test [8] and in [10]. Further, the Potency entry in [9], in [2], in test [11], in test [3], in test [12] and in test [13] was “inactive” in each case. Further, the Potency result in test [4], in [5], in test [7] and in test [14] was “inactive” in each case.

On to `C=CC(C)(CC/C=C(\C)C(=O)OC)OC1OC(COC(=O)CC(C)(O)CC(=O)O)C(O)C(O)C1O` (centres undefined), for which the outcome in [8] was “inactive [at 17.4 µM]”. The Potency result in test [9], in test [2], in test [11], in test [3], in test [12] and in test [13] was “inactive” each time. Also, the Potency entry in test [4], in test [5], in test [7] and in test [14] was “inactive” throughout. Besides, in test [10], the call was inactive.

As to `COc1ccc(-c2ccn(CC[C@](C)(C(=O)NO)S(C)(=O)=O)c(=O)c2)c(F)c1`, the compound was classed as inactive in [1]. Besides, the Potency in test [2] was 22.4 µM (active); in [11] it was 14.1 µM (active); in [13], 20 µM (active); in [4], 15.8 µM (active); in test [7], 25.1 µM (active).

Take `CC(CCc1ccc(O)cc1)O[C@@H]1O[C@H](CO[C@@H]2OC(CO)[C@H](O)[C@H]2O)[C@@H](O)[C@H](O)[C@H]1O` (some centres undefined): the outcome in test [8] was “inactive [at 17.4 µM]”. In addition, the Potency result in [9], in test [2], in test [11], in test [3], in [12] and in [13] was “inactive” each time. The Potency result in test [4], in [5], in [7] and in [14] was “inactive” in each case. In addition, in test [10], the compound was classed as inactive.

As to `CC1=C2CC(=O)C(C)CC/C=C(\C)CC2OC1=O` (centres undefined), the compound was classed as inactive in test [1] and in [10]. Also, the Potency entry in [2], in [11], in test [3], in test [12], in test [13] and in test [4] was “inactive” each time. In addition, the Potency result in [5], in test [6], in [7] and in test [14] was “inactive” in each case.

Take `C=C[C@@](C)(CCC=C(C)C)O[C@@H]1O[C@H](CO[C@@H]2OC[C@H](O)[C@H](O)[C@H]2O)[C@@H](O)[C@H](O)[C@H]1O`: the outcome in test [8] is “inactive [at 17.4 µM]”. Besides, the Potency result in [9], in test [2], in [11], in [3], in [12] and in test [13] was “inactive” each time. Besides, the Potency result in [4], in test [5], in test [7] and in test [14] was “inactive” in each case. The call in [10] was inactive.

With `CSCC1OC(n2cnc3c(N)ncnc32)C(O)C1O` (centres undefined), the outcome in [8] and in test [10] was inactive. The Potency entry in test [9], in [2], in [11], in test [3], in test [12] and in test [13] was “inactive” each time. The Potency entry in test [4], in test [5], in test [7] and in test [14] was “inactive” throughout.

Take `CC(=O)OC1CC2(C)C(CCC(C)C23Cc2c(O)cc4c(c2O3)CNC4=O)C(C)(C)C1O` (centres undefined): in test [8], the outcome was “inactive [at 17.4 µM]”. Further, the Potency result in [9], in test [2], in [11], in [3], in test [12] and in test [13] was “inactive” each time. Besides, the Potency result in [4], in [6], in test [7] and in test [14] was “inactive” in each case. Moreover, the compound was called inactive in test [10].

Consider `CC1(C)CC[C@]2(C(=O)O)CC[C@]3(C)C(=CCC4[C@@]5(C)C[C@@H](O)[C@H](O)[C@@](C)(CO)C5[C@H](O)C[C@]43C)[C@@H]2C1` (some centres undefined), for which, in test [1], the outcome was “inactive [at 17.4 µM]”. Also, the Potency entry in test [9], in test [11], in test [3], in [12], in test [13] and in [4] was “inactive” throughout. Further, the Potency entry in test [5], in test [7] and in [14] was “inactive” throughout. The outcome in test [10] was inactive.

As for `COc1cccc(CNc2ccc(S(=O)(=O)Nc3nc4ccccc4s3)cc2)c1O`, the call in test [8] and in test [10] was inactive. In addition, the Potency result in [9], in test [2], in test [11], in test [3], in test [12] and in [13] was “inactive” in each case. The Potency result in test [4], in [5], in [7] and in test [14] was “inactive” throughout.

Turning to `CC1=CCC(O)C2(C)CCC3C(C)C(=O)OC3C12` (centres undefined), the compound was classed as inactive in test [1] and in [10]. The Potency entry in [2], in [11], in [3], in test [12], in test [13] and in test [4] was “inactive” throughout. The Potency entry in test [5], in [6], in [7] and in test [14] was “inactive” throughout.

As for `CN(C)C(=O)C(O)C(Cc1ccccc1)NC(=O)c1cc2cc(Cl)ccc2[nH]1` (centres undefined), the result in test [8] and in [10] was inactive. Further, the Potency entry in test [9], in test [2], in [11], in [3], in test [13] and in test [4] was “inactive” in each case. In addition, the Potency entry in [5], in test [6] and in test [14] was “inactive” each time.

In the case of `C[C@@H]1CC[C@]2(C(=O)O)CC[C@]3(C)C(=CCC4[C@@]5(C)C[C@@H](O)[C@@H](O)C(C)(C)C5CC[C@]43C)C2[C@]1(C)O` (some centres undefined), in test [8], the outcome is “inactive [at 17.4 µM]”. Moreover, the Potency entry in test [9], in test [2], in [11], in [3], in [12] and in test [13] was “inactive” in each case. The Potency entry in test [4], in test [7] and in test [14] was “inactive” each time. Besides, the compound was classed as inactive in test [10].

Take `CC1(C)OC(=O)CC(O)C2(C)C1CC(=O)C1(C)C2C(O)CC2(C)C(c3ccoc3)OC(=O)C3OC321` (centres undefined): the outcome in test [8] was “inactive [at 17.4 µM]”. For the same compound, the Potency result in test [9], in [11], in test [3], in test [12], in test [13] and in test [4] was “inactive” in each case. The Potency entry in test [5], in test [6], in [7] and in test [14] was “inactive” throughout. Also, the compound was called inactive in test [10].

Turning to `CC(=O)NCC1CN(c2ccc(-c3ccc(CNCc4cn[nH]n4)cc3)c(F)c2)C(=O)O1` (centres undefined), the compound was called inactive in [15] and in test [10]. The Potency entry in test [9], in [2], in test [11], in [3], in test [12] and in test [13] was “inactive” throughout. Moreover, the Potency entry in test [4], in test [5], in [6], in [7] and in test [14] was “inactive” in each case.

As for `COc1ccc(/C=C/C(=O)O[C@@H]2[C@@H](OC(C)=O)[C@@H](OC(C)=O)[C@H](O[C@H]3[C@@H]4C=CO[C@@H](O[C@@H]5O[C@H](CO)[C@@H](O)[C@H](O)[C@H]5O)[C@@H]4[C@@]4(CO)O[C@@H]34)O[C@H]2C)cc1`, in test [15], the outcome is “inactive [at 17.4 µM]”. Besides, the Potency result in test [9], in test [2], in test [11], in [3], in test [12] and in test [13] was “inactive” throughout. In addition, the Potency entry in [4], in test [5], in test [6], in test [7] and in [14] was “inactive” throughout. Moreover, the compound was called inactive in test [10].

(Values after PubChem BioAssay (NCATS).)
